Measured values reported in PubChem BioAssay AID1159580 (chemical genetic matrix, 2015).
Values joined by “and” are separate entries in the source; they are usually repeats but may differ in a detail not shown here. Identical values can stand only once. Hit rate of the full screen: of about 5,500 compounds, about 2,000 (36%) were called active. About 18% were inconclusive and are not listed. Cut-off read from the data, not from the text of the source: active = normalized growth mostly below about 0.91 (no sharp cut-off); inconclusive = no clear call, values can overlap the other calls; inactive = mostly above about 0.92. The list shows a part of the results.

Assay: chemical genetic growth profiling, strain panel (AID 1159580);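 note: tested at 20 µM; growth read once vehicle control cultures reached saturation at 30 °C; 1 = growth at the plate median or of vehicle wells; lower values mean less growth of the strain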
Conditions: S. cerevisiae deletion strains, growth OD

Measured: normalized growth

NS(=O)(=O)c1cc2c(cc1Cl)NCNS2(=O)=O
inactive: locus YAL013W, strain DEP1, stronger effect = lower value 1.01 | locus YAL021C, strain ccr4, stronger effect = lower value 1 | locus YAL026C, strain drs2, stronger effect = lower value 1.01 | locus YAL030W, strain snc1, stronger effect = lower value 1 | locus YAL040C, strain CLN3, stronger effect = lower value 1.01 | locus YBL061C, strain skt5, stronger effect = lower value 0.995 | locus YBR009C, strain hhf1, stronger effect = lower value 0.996 | locus YBR021W, strain FUR4, stronger effect = lower value 0.994 | locus YBR023C, strain chs3, stronger effect = lower value 0.984 | locus YBR171W, strain sec66, stronger effect = lower value 0.997 | locus YBR229C, strain ROT2, stronger effect = lower value 1 | locus YBR231C, strain swc5, stronger effect = lower value 0.976 | locus YBR279W, strain paf1, stronger effect = lower value 0.999 | locus YCL011C, strain gbp2, stronger effect = lower value 1 | locus YCL016C, strain dcc1, stronger effect = lower value 0.971 | locus YCL029C, strain bik1, stronger effect = lower value 0.996 | locus YCL061C, strain MRC1 (second series), stronger effect = lower value 1.01 | locus YCL061C, strain MRC1, stronger effect = lower value 0.999 | locus YCL069W, strain vba3, stronger effect = lower value 0.993 | locus YCR088W, strain abp1, stronger effect = lower value 0.995 | locus YDL005C, strain med2, stronger effect = lower value 0.984 | locus YDL035C, strain GPR1, stronger effect = lower value 1.02 | locus YDL040C, strain nat1, stronger effect = lower value 1 | locus YDL074C, strain BRE1, stronger effect = lower value 0.989 | locus YDL101C, strain DUN1, stronger effect = lower value 1.01 | locus YDL134C, strain PPH21, stronger effect = lower value 1.01 | locus YDL185W, strain tfp1, stronger effect = lower value 0.998 | locus YDL192W, strain arf1, stronger effect = lower value 0.999 | locus YDR001C, strain nth1, stronger effect = lower value 0.996 | locus YDR069C, strain doa4, stronger effect = lower value 1.03 | locus YDR101C, strain arx1, stronger effect = lower value 1.03 | locus YDR137W, strain rgp1, stronger effect = lower value 0.97 | locus YDR159W, strain sac3, stronger effect = lower value 1 | locus YDR162C, strain NBP2, stronger effect = lower value 1.01 | locus YDR195W, strain ref2 0.982 | locus YDR297W, strain sur2, stronger effect = lower value 1 | locus YDR318W, strain mcm21, stronger effect = lower value 0.991 | locus YDR334W, strain swr1, stronger effect = lower value 1 | locus YDR335W, strain msn5, stronger effect = lower value 1 | locus YDR363W, strain ESC2, stronger effect = lower value 1.02 | locus YDR388W, stronger effect = lower value 0.993 | locus YDR392W, strain spt3, stronger effect = lower value 0.962 | locus YDR502C, strain sam2, stronger effect = lower value 0.994 | locus YEL003W, strain gim4, stronger effect = lower value 1.01 | locus YEL037C, strain rad23, stronger effect = lower value 0.992 | locus YEL061C, strain CIN8 (second series), stronger effect = lower value 0.991 | locus YEL061C, strain CIN8, stronger effect = lower value 1 | locus YER002W, strain NOP16, stronger effect = lower value 0.996 | locus YER015W, strain faa2, stronger effect = lower value 0.983 | locus YER016W, strain bim1, stronger effect = lower value 1.01 | locus YER110C, stronger effect = lower value 0.998 | locus YER111C, strain swi4, stronger effect = lower value 0.992 | locus YER155C, strain BEM2 (second series), stronger effect = lower value 1.02 | locus YER155C, strain BEM2, stronger effect = lower value 1.01 | locus YER167W, strain BCK2, stronger effect = lower value 1 | locus YFR010W, strain ubp6, stronger effect = lower value 1 | locus YGL078C, strain dbp3, stronger effect = lower value 0.997 | locus YGL086W, strain mad1, stronger effect = lower value 0.999 | locus YGL167C, strain pmr1, stronger effect = lower value 1 | locus YGL173C, strain kem1, stronger effect = lower value 0.996 | locus YGL227W, strain vid30, stronger effect = lower value 0.996 | locus YGL240W, strain doc1, stronger effect = lower value 1 | locus YGL248W, strain PDE1, stronger effect = lower value 1 | locus YGL253W, strain hxk2, stronger effect = lower value 1 | locus YGR078C, strain PAC10, stronger effect = lower value 1.01 and 0.993 | locus YGR135W, strain pre9, stronger effect = lower value 0.984 | locus YGR229C, strain SMI1, stronger effect = lower value 1.01 | locus YGR252W, strain gcn5, stronger effect = lower value 0.969 | locus YHR013C, strain ard1, stronger effect = lower value 0.999 | locus YHR027C, strain rpn1, stronger effect = lower value 0.99 | locus YHR030C, strain SLT2, stronger effect = lower value 1.01 and 0.971 | locus YHR079C, strain IRE1 (second series), stronger effect = lower value 0.996 | locus YHR079C, strain IRE1, stronger effect = lower value 0.962 | locus YHR094C, strain hxt1, stronger effect = lower value 0.993 | locus YHR129C, strain ARP1, stronger effect = lower value 1 | locus YHR142W, strain chs7, stronger effect = lower value 0.994 | locus YHR200W, strain rpn10, stronger effect = lower value 1 | locus YIL066C, strain RNR3, stronger effect = lower value 1.01 | locus YIL073C, strain SPO22, stronger effect = lower value 1.01 | locus YIL125W, strain kgd1, stronger effect = lower value 0.996 | locus YIR030C, strain dcg1, stronger effect = lower value 1 | locus YJL092W, strain hpr5, stronger effect = lower value 1 | locus YJL095W, strain BCK1 (second series), stronger effect = lower value 1 | locus YJL095W, strain BCK1, stronger effect = lower value 1.01 and 0.976 | locus YJL115W, strain asf1, stronger effect = lower value 1.01 | locus YJL129C, strain trk1, stronger effect = lower value 1 | locus YJL134W, strain LCB3, stronger effect = lower value 1.01 | locus YJL154C, strain vps35, stronger effect = lower value 0.995 | locus YJL164C, strain tpk1, stronger effect = lower value 0.995 | locus YJL166W, strain qcr8, stronger effect = lower value 0.999 | locus YJL168C, strain set2, stronger effect = lower value 0.993 | locus YJL187C, strain SWE1 (second series), stronger effect = lower value 1.01 | locus YJL187C, strain SWE1, stronger effect = lower value 0.998 | locus YJR043C, strain POL32, stronger effect = lower value 1.02 | locus YJR066W, strain TOR1, stronger effect = lower value 0.937 | locus YJR075W, strain HOC1, stronger effect = lower value 1.01 | locus YKL009W, strain mrt4, stronger effect = lower value 1.01 | locus YKL068W, stronger effect = lower value 1 | locus YKL085W, strain MDH1 (second series), stronger effect = lower value 0.994 | locus YKL085W, strain MDH1, stronger effect = lower value 0.994 | locus YKL160W, strain elf1, stronger effect = lower value 0.988 | locus YKL190W, strain CNB1, stronger effect = lower value 1.01 | locus YKR001C, strain vps1, stronger effect = lower value 1.01 | locus YKR026C, strain gcn3, stronger effect = lower value 0.997 | locus YKR091W, strain srl3, stronger effect = lower value 0.997 | locus YLL001W, strain dnm1, stronger effect = lower value 0.98 | locus YLL026W, stronger effect = lower value 1 | locus YLL041C, strain sdh2, stronger effect = lower value 0.997 | locus YLR027C, strain aat2, stronger effect = lower value 1.01 | locus YLR039C, strain RIC1, stronger effect = lower value 0.936 | locus YLR058C, strain SHM2, stronger effect = lower value 0.989 | locus YLR102C, strain apc9, stronger effect = lower value 0.993 | locus YLR113W, strain HOG1, stronger effect = lower value 0.989 | locus YLR221C, strain rsa3, stronger effect = lower value 0.963 | locus YLR258W, strain gsy2, stronger effect = lower value 0.996 | locus YLR262C, strain YPT6 (second series), stronger effect = lower value 0.992 | locus YLR262C, strain YPT6, stronger effect = lower value 1.01 | locus YLR268W, strain sec22, stronger effect = lower value 0.991 | locus YLR320W, strain mms22, stronger effect = lower value 0.998 | locus YLR330W, strain CHS5, stronger effect = lower value 1.01 | locus YLR342W, strain FKS1 (second series), stronger effect = lower value 1.02 | locus YLR342W, strain FKS1, stronger effect = lower value 1 | locus YLR357W, strain rsc2, stronger effect = lower value 1.01 | locus YLR370C, strain arc18, stronger effect = lower value 0.983 | locus YLR371W, strain rom2, stronger effect = lower value 1 | locus YLR384C, strain iki3, stronger effect = lower value 0.996 | locus YLR418C, strain cdc73, stronger effect = lower value 0.978 | locus YML016C, strain PPZ1, stronger effect = lower value 1.01 | locus YML032C, strain rad52, stronger effect = lower value 1 | locus YML120C, strain ndi1, stronger effect = lower value 0.978 | locus YML124C, strain tub3, stronger effect = lower value 0.999 | locus YMR058W, strain fet3, stronger effect = lower value 0.998 | locus YMR078C, strain ctf18, stronger effect = lower value 0.993 | locus YMR125W, strain sto1, stronger effect = lower value 1 | locus YMR129W, stronger effect = lower value 0.995 | locus YMR205C, strain PFK2, stronger effect = lower value 0.992 | locus YMR223W, strain ubp8, stronger effect = lower value 0.985 | locus YMR231W, strain pep5, stronger effect = lower value 0.996 | locus YMR263W, strain SAP30, stronger effect = lower value 1.01 | locus YMR307W, strain GAS1, stronger effect = lower value 0.999 | locus YNL067W, strain RPL9B, stronger effect = lower value 1.01 | locus YNL071W, strain lat1, stronger effect = lower value 1 | locus YNL128W, strain TEP1, stronger effect = lower value 1.02 | locus YNL153C, strain GIM3, stronger effect = lower value 1.01 and 1.02 | locus YNL175C, strain NOP13, stronger effect = lower value 1.02 | locus YNL183C, strain NPR1, stronger effect = lower value 0.956 | locus YNL197C, strain WHI3, stronger effect = lower value 1 | locus YNL209W, strain ssb2, stronger effect = lower value 0.998 | locus YNL224C, strain SQS1, stronger effect = lower value 0.996 | locus YNL233W, strain BNI4, stronger effect = lower value 1.01 | locus YNL248C, strain rpa49, stronger effect = lower value 1.01 | locus YNL250W, strain rad50, stronger effect = lower value 0.987 | locus YNL271C, strain bni1, stronger effect = lower value 0.991 | locus YNL298W, strain CLA4, stronger effect = lower value 1 | locus YNL307C, strain MCK1, stronger effect = lower value 0.999 | locus YNL322C, strain KRE1 (second series), stronger effect = lower value 0.993 | locus YNL322C, strain KRE1, stronger effect = lower value 1 and 1.01 | locus YNR049C, strain mso1, stronger effect = lower value 1 | locus YNR052C, strain pop2, stronger effect = lower value 0.999 | locus YOL006C, strain TOP1, stronger effect = lower value 1.03 | locus YOL012C, strain htz1 0.74 | locus YOL147C, strain pex11, stronger effect = lower value 0.993 | locus YOR001W, strain rrp6, stronger effect = lower value 1.04 | locus YOR061W, strain CKA2, stronger effect = lower value 1 | locus YOR069W, strain VPS5, stronger effect = lower value 1.01 | locus YOR070C, strain gyp1, stronger effect = lower value 0.994 | locus YOR080W, strain dia2, stronger effect = lower value 1 | locus YOR083W, strain WHI5 (second series), stronger effect = lower value 0.981 | locus YOR083W, strain WHI5, stronger effect = lower value 0.988 | locus YOR106W, strain vam3, stronger effect = lower value 1.01 | locus YOR136W, strain idh2, stronger effect = lower value 0.997 | locus YOR144C, strain elg1, stronger effect = lower value 0.994 | locus YOR184W, strain ser1, stronger effect = lower value 0.994 | locus YOR231W, strain MKK1, stronger effect = lower value 0.972 | locus YOR265W, strain rbl2, stronger effect = lower value 0.997 | locus YOR270C, strain vph1, stronger effect = lower value 1.03 | locus YOR290C, strain snf2, stronger effect = lower value 0.956 | locus YOR316C, strain cot1, stronger effect = lower value 0.996 | locus YPL051W, strain arl3, stronger effect = lower value 1 | locus YPL055C, strain LGE1, stronger effect = lower value 1.02 | locus YPL078C, strain atp4, stronger effect = lower value 0.994 | locus YPL106C, strain sse1, stronger effect = lower value 0.979 | locus YPL240C, strain hsp82, stronger effect = lower value 1 | locus YPL241C, strain CIN2, stronger effect = lower value 1.01 | locus YPL256C, strain CLN2, stronger effect = lower value 0.986 | locus YPR119W, strain clb2, stronger effect = lower value 0.992 | locus YPR141C, strain kar3, stronger effect = lower value 1 | locus YPR163C, strain tif3, stronger effect = lower value 0.994 | locus YPR167C, strain met16, stronger effect = lower value 1 | strain wtn01, stronger effect = lower value 0.984
